Source: PubChem
Most compounds without a hit are left out; they make up all but 3.2% or so of the library.
CaV13 ICDI inh = Primary screen for inhibitors of IQ motif and Ca2+-dependent inactivation inhibitor domain binding in CACNA1D, Förster resonance energy transfer in living cells, …. AID 743397. 0.098% of 340,000 active. inhibition, % at 12.3 µM. HEK cells, CFP/YFP FRET ICDI-IQ, plate reader, 10 min; percent FRET-ratio fall versus neutral wells;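 active = mean replicate inhibition of at least 30% and at least 1% of replicates passing that level; inconclusive = only one of the two criteria is met; inactive = neither criterion is met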;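 also: 0% = median of the neutral control wells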
GSIS activator = primary screen for activators of insulin secretion dependent on glucose, INS-1E cells, GLuc reporter luminescence | AID 743287 | 0.61% of 370,000 active | activation, % at 16.6 µM | INS-1E GLuc reporter insulin secretion, 2-3 h;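 active = lowest replicate activation of at least 40%, so every replicate reaches that level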;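 also: 0% = median of neutral control wells and 100% = median of IBMX positive control wells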
DENV2 CPE = DENV2-induced cell death inhibition; DENV2-infected cells, cytopathic effect rescue, plate reader; CPE inhibition, % at 9.99 µM; 1.7% of 350,000 active; in the data active = CPE inhibition above about 20%, passing the limit was not always enough; inconclusive = no clear call, values can overlap the other calls; tested in BHK-21 cells;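 also: 0% = median of neutral control wells and 100% = median of positive control wells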
ERAP1 HTS inh = blocks human ERAP1 aminopeptidase activity. recombinant ERAP1, Leu-AMC fluorescence, 60 min. inhibition, % at 10.7 µM. 0.15% of 340,000 active. AID 652197;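 active = mean replicate inhibition of at least 30%, or all replicates individually reaching that 30% level; inactive = mean below 30% and not every replicate reaching it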;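 also: 0% = neutral control wells and 100% = L-leucinethiol positive control wells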
Target sequence (Q9NZ08 whole entry, looked up): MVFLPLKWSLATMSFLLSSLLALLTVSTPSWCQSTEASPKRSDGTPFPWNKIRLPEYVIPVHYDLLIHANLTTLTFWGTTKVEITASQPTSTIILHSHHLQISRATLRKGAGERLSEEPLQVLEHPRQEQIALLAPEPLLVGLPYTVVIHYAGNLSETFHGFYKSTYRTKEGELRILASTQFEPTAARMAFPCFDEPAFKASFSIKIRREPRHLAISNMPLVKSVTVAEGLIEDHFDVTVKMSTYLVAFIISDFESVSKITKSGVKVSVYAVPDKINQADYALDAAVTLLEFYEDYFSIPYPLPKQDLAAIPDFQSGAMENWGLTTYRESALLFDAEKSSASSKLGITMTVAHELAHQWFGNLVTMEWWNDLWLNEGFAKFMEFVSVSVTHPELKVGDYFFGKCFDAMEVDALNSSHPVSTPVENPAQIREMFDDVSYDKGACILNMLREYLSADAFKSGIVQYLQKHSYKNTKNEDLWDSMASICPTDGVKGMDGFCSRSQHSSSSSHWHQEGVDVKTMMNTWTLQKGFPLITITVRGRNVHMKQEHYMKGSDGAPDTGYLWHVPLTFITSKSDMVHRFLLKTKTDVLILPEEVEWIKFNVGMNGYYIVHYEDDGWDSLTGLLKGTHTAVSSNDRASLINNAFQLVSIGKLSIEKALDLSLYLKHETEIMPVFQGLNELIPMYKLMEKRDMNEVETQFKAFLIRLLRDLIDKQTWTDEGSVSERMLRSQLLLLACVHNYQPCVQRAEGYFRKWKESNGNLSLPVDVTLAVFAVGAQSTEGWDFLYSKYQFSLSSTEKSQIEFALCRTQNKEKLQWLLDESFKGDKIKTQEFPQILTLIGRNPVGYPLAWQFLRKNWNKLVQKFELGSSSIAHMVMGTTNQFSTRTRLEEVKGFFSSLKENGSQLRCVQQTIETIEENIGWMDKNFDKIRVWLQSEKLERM
Ecoli rRNA inh = inhibits bacterial ribosomal RNA function over humanized ribosomes; GFP signal change (wild-type ribosome), % (test concentration not listed); AID 720706; 1.6% of 350,000 active; E. coli WT GFP vs humanized-ribosome RFP mutants, fluorescence, 24 h; active compounds read low; DMSO median 0, no signal -100;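 active = significant combined selectivity score with lowered wild-type GFP, culture density cut under 30%, mutant RFP and density less affected; inactive = any of these conditions unmet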
PGC1a acetyl inh = lowers PGC1a acetylation signal in U2OS cells | AlphaScreen anti-acetyl-lysine; with virally co-expressed GCN5 acetyltransferase | inhibition, % at 15.6 µM | 0.17% of 350,000 active;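 active = every replicate shows inhibition of at least 40%; inconclusive = mean inhibition at least 40% but some replicate below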;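 also: 0% = neutral control wells and 100% = positive control wells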
Active calls of the source: *; u = inconclusive; x = no result shown; ! = not active in a repeat.

SMILES	CaV13 ICDI inh	GSIS activator	DENV2 CPE	ERAP1 HTS inh	Ecoli rRNA inh	PGC1a acetyl inh
OC[C@@H]1Nc2ccc(-c3ccccc3)cc2[C@H]2[C@@H]1CCN2Cc1ccc(F)cc1	x	6.9	48.5*	0.7	-11.8	-21.5
C[C@@H]1CN([C@@H](C)CO)C(=O)Cc2cc(NC(=O)CCN3CCOCC3)ccc2O[C@@H]1CN(C)Cc1ccccc1	x	8.9	-2.3	-1.1	5.1	x
Fc1cccc(-c2cc3nc4c(c(NCc5ccco5)n3n2)CCCC4)c1	-7.0	18.1	x	-2.3	-32.0*	-11.8
Cc1ccc(NC2C(=O)NC(=O)NC2=O)cc1	-16.2	x	36.2*	6.0	x	-11.9
N#CC1=C(N)Oc2cc(N)ccc2C1c1ccccc1F (stereo not drawn)	-0.8	-6.9	-2.0	-6.2	-0.5	2.6
Cc1[nH]nc(C(F)(F)F)c1N=NN1CCOCC1	-5.2	148.2*	-6.4	3.4	-58.7	-11.7
Cc1cccc(C(=O)OCC(=O)NCc2ccc(Cl)cc2)c1	-11.2	0.3	29.3*	5.9	2.4	7.4
C[C@H](NC(=O)C[C@H]1CC[C@H]2[C@@H](COC[C@@H](O)CN2C(=O)Nc2cc(Cl)cc(Cl)c2)O1)c1ccccc1	x	-12.6	22.9*	-2.0	-26.1	-4.0
C[C@@H]1CCCCO[C@@H](CN(C)Cc2ccc3c(c2)OCO3)[C@H](C)CN([C@@H](C)CO)C(=O)c2cc(NS(=O)(=O)c3cccs3)ccc2O1	x	16.9	112.1*!	x	1.8	7.1
COCC(=O)Nc1ccc2c(c1)C(=O)N(C)C[C@@H](OC)[C@H](C)CN(C(C)=O)[C@H](C)CO2	x	3.8	101.5*	0.9	2.9	0.9
O=C(Cc1ccccn1)NCC[C@@H]1CC[C@H](NC(=O)Nc2ccc(C(F)(F)F)cc2)[C@H](CO)O1	x	7.4	-4.3	-2.6	-2.2	77.9*
O=C([C@@H]1[C@@H](CO)[C@@H]2Cn3c(cccc3=O)[C@H]1N2CC1CC1)N1CCc2ccccc2C1	x	12.9	9.5	-0.5	3.9	x
CC(Sc1nnc(-c2cccnc2)n1C)C(=O)N1CCOCC1 (stereo not drawn)	-6.2	6.8	8.9	30.5*	18.4	x
CN(C)S(=O)(=O)c1cccc2c1C(=O)c1ccccc1C2=O	-4.9	10.3	23.4*	4.8	10.1	x
COc1ccc(NS(=O)(=O)c2cc(NC(=O)c3ccc(=O)[nH]c3)ccc2N2CCOCC2)cc1	-4.6	-0.8	6.7	5.4	-11.3	-2.9
C[C@H](CO)N1C[C@H](C)[C@H](CN(C)CC2CC2)Oc2ncc(-c3ccc(C#N)cc3)cc2C1=O	x	-0.9	x	x	-0.3	-5.9
NNC(=O)c1ccc(COc2ccc3c(c2)CCC3)cc1	-3.3	3.2	5.7	-3.9	-26.4*	x
CC(C)C#Cc1ccc([C@H]2[C@@H](CO)N3C(=O)CN(C(=O)Cc4cccnc4)C[C@@H]23)cc1	x	-2.5	x	x	2.1	x
CC(C)NC(=O)N(C)C[C@@H]1OCCCC[C@H](C)Oc2ccc(NC(=O)CCC(F)(F)F)cc2C(=O)N([C@@H](C)CO)C[C@H]1C	x	22.2	0.7	-0.5	0.7	-11.6
CCCNC(=O)C1(C)CCCN(Cc2ccc(C#N)cc2)C1 (stereo not drawn)	-17.0	12.7	48.0*	-1.6	4.8	1.2
CCCc1nnc2c(N(C)S(=O)(=O)c3ccc(C)cc3)nc3ccccc3n12	-2.4	68.2*	0.0	0.3	6.8	x
CN1CCN(CCCNC(=O)c2ccc(/C=C3/Sc4ccccc4N(Cc4cccc(Cl)c4)C3=O)cc2)CC1	-1.0	128.5*	-16.4	5.3	-49.6	-3.1
C[C@H](CO)N1C[C@H](C)[C@H](CN(C)C(=O)c2cccc(F)c2)Oc2ncc(-c3cccnc3)cc2C1=O	x	12.3	10.2	0.5	0.2	8.9
O=C(COC(=O)c1ccccc1Cl)NCCC1=CCCCC1	-4.8	-22.3	-0.6	0.9	-21.4*	x
COc1ccc(CCNC(=O)CN2c3cccc4cccc(c34)S2(=O)=O)cc1OC	-4.3	98.2*	9.3	10.5	6.0	x
SMILES	CaV13 ICDI inh	GSIS activator	DENV2 CPE	ERAP1 HTS inh	Ecoli rRNA inh	PGC1a acetyl inh
Cc1cc(C)n(-c2nnc(Cl)c3ccccc23)n1	-24.1	20.8	22.9*	-3.4	20.1	-46.1
CO[C@@H]1CN(C)C(=O)c2cc(NC(=O)C3CC3)ccc2OC[C@@H](C)N(CCC(F)(F)F)C[C@@H]1C	x	7.4	-5.2	-3.2	-1.5	5.1
COc1ccc(Nc2nc(N)c([N+](=O)[O-])c(N3CCN(C)CC3)n2)cc1	-15.5	24.1	-1.9	2.5	-6.1	x
CCOC(=O)c1c(NC(=O)CC)sc2c1CCN(Cc1ccccc1)C2	-3.3	16.4	-2.7	7.5	-25.1	x
C[C@H](NC(=O)[C@@H]1CCCN1C(=O)OC(C)(C)C)c1ccccc1	-5.8	14.0	76.0*	x	-10.3	x
Cc1cc(C(=O)Nc2ccc3c(c2)C(=O)N(C)[C@@H]2CC[C@@H](CC(=O)N[C@H](C)c4ccccc4)O[C@@H]2CO3)no1	x	0.3	-4.2	-5.0	3.0	3.1
Cc1ccc(S(=O)(=O)Nc2cccc3c2O[C@H](CN(C)S(=O)(=O)c2cccs2)[C@@H](C)CN([C@@H](C)CO)C3=O)cc1	x	2.7	63.3*	-2.2	-2.1	-1.7
COc1ccc(S(=O)(=O)N(C)C[C@H]2OCCCC[C@H](C)Oc3ccc(NS(=O)(=O)c4c(C)noc4C)cc3C(=O)N([C@H](C)CO)C[C@H]2C)cc1	x	-3.9	u	-0.1	0.3	1.5
CCn1c(-c2c[nH]c3ccccc23)n[nH]c1=S	-8.1	15.2	5.6	0.2	-20.4*	-1.2
COc1ccc2c3c(n(C)c2c1)[C@@H](CO)N(C)CC31CCN(S(=O)(=O)c2cn(C)cn2)CC1	x	29.3	-13.5	x	-2.7	2.4
CC=Cc1ccc2n(c1=O)C[C@H]1[C@H](CO)[C@@H](C(=O)N(C)C)[C@@H]2N1Cc1cc(F)ccc1F (mixture of isomers)	x	0.0	-2.9	-2.6	2.2	x
C#Cc1ccc([C@@H]2C=C(C(=O)NCc3nc4ccccc4[nH]3)O[C@H](OCC)[C@H]2CCCO)cc1	-10.3	-5.7	22.2*!	-3.6	-8.3	x
CCCCNC(=O)C1C(c2ccc(C(F)(F)F)cc2)=Nc2ccccc2N1C(=O)c1cccc(C(F)(F)F)c1 (stereo not drawn)	-10.1	-5.8	-17.2	-3.5	2.8	x
Cc1ccc(S(=O)(=O)N(C)C[C@H]2Oc3ccc(NC(=O)c4ccncc4)cc3C(=O)N([C@@H](C)CO)C[C@@H]2C)cc1	x	11.3	u	-1.9	-6.0	-5.0
COc1ccc(C)cc1NC(=O)c1cnc2scc(C)n2c1=O	-6.7	2.3	u	4.1	4.1	-2.6
Cc1ccccc1Nc1nc(N)nc(COC(=O)c2cccc(S(=O)(=O)NCc3ccccc3)c2)n1	-3.1	x	2.0	5.8	x	x
C/C=C/c1ccc([C@H]2[C@@H](CO)N[C@@H]2CNC(=O)C2CCC2)cc1	x	10.8	34.1*	-0.7	2.0	x
